Measured values from the supplement of paper PMC6555819.

The sequences below were run on VDR:RXRa (NR concentration 270 nM, RXRa partner concentration 90 nM) (assay: PBM binding z-score (relative to random genomic background probes); higher = stronger binding; sequences stand for … in GC…GCGATTGACAGCGTAGAATGAAGG).
Method: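 Protein-binding microarray (Agilent 4x180K custom design, double-stranded 60-nt probes: 5' GC cap, 34-nt variable region, 24-nt constant primer region; full probe sequence given). Purified or IVT nuclear receptor:RXRα heterodimers (3:1 NR:RXRα, mostly 270:90 nM) or homodimers were incubated for 1 h in PBS with 2% milk and no ligand, then detected with Alexa488 antibodies. Fluorescence from o1-orientation probes (~5 replicates averaged) was converted to z-scores against 500 random hg19 background probes. Variable regions are seed direct-repeat (DR0–DR5) sites, all their single-nucleotide variants and half-site ablations.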
CAAACTAGTTCACAGAGGTCAAAGTCCGTGCGTA gave a PBM binding z-score of 7.47. In the case of ACTAGTTGGTCAGCTGAGGTCACAAACAATTCGG, the PBM binding z-score is reported as 4.24. CCGACTGGGGCATAAGGTTACCATAAGCCAGCCC gave a PBM binding z-score of -0.0909. CCTACTGGGCCAAAAAGGTCACTGATGCCGATAA showed a PBM binding z-score of 4.5. CCTGCTAGGTCATGGTCGGCTAATCTACAGTATG showed a PBM binding z-score of 1.57. For CGTCCAAGGTCAATGCTAGGTCAGTGGAAGCATT, the PBM binding z-score was 4.77. ATCTCTAGGTAAGACTCAGTTCAGTAAAGAACGC showed a PBM binding z-score of 1.12. TCATATAGGTAAACAGGCGAAAGTCCGTAAGTTA showed a PBM binding z-score of 1.13. CTCGAAAGGTCGTGCTCAGGTGAGGATACCAAAC gave a PBM binding z-score of 3.3. With CCTCGGAAGACAACAGGAGGTCAGAGCTGCCAGA the PBM binding z-score was 1.5. TCTTGTAGATCAACAGGAGGTTAAGAGAGATCGA showed a PBM binding z-score of 0.733. With CCTGCTAGGTCAATGGTCAGGTAAAGCAGCTCGC the PBM binding z-score was 0.722. Sequence CGTCAAAGTTCAACTAAGGTAACGTGAAGCACGC has a PBM binding z-score of 4.37. Sequence CGAACTAGGTCAGAACAGGACGGTGAAGGATGAT has a PBM binding z-score of 0.0677. TCATATAGGTAAAGGTGAAATTCGAACGATATGA was tested, and the PBM binding z-score was 1.03. TGTCGGAGGACACGAAGGTCAGAGCTTTCCAGAG was tested, and the PBM binding z-score was 2.42. In the case of TCTTGTAGAACAAAGGTTAAGAAAGCCGAAGCCT, the PBM binding z-score is reported as 1.18. Sequence ACTAGCAGGCCAAGGGACACTCAAGATTAGTCCG has a PBM binding z-score of -0.487. In the case of AATACAGGGTCATCGTAGGCCAGAGCACGCACAG, the PBM binding z-score is reported as 5.2. In the case of GATACAGGGTCAGCTAGAGACCAGAGTATGGAAA, the PBM binding z-score is reported as 2.23. For CCTACTGGGCCAAAAAGGTCATTTATGCCGATAA, the PBM binding z-score was 4.44. Sequence CCTACTGGGCCATTCAGAGGTCATTGAACATATG has a PBM binding z-score of 4.16. CGAACTAGGTCAGAACAGGACAGTGCAGGATGAT was tested, and the PBM binding z-score was 0.787. With CCGAGTAGGTTAAGGGGCATTCAGGCAACGGTGA the PBM binding z-score was 0.877. ACTTACGGGTCAACGATGTTATAGCACGCGTATA was tested, and the PBM binding z-score was 4.93. Sequence ACTTACGGGTCGACGAGGTTATAGCACGCGTATA has a PBM binding z-score of 6.05. ACTAGCAGGCCAACTTTGGGTCACTCAAACAAAG gave a PBM binding z-score of 0.536. For GCTTGGAGGACAAGGTCAGAGCTTTGTCCGTAGA, the PBM binding z-score was 1.41. ATATGTAGGTTAAGAGTCATTCAGGTTGGTTCGC was tested, and the PBM binding z-score was 1.6. CGTCCAAGGTGAATGCTAGGTCAGTGAAAGCATT was tested, and the PBM binding z-score was 0.559. In the case of CGTCAAAGTTCAACTAAGGGAACGTAAAGCACGC, the PBM binding z-score is reported as 4.35. In the case of GCTGCTAGGTCAGGTTGGTCAGCTACCGGGTACG, the PBM binding z-score is reported as 0.397. For TCTTGTAGATCAACAGGACGTTAAGAAAGATCGA, the PBM binding z-score was 0.305. Work on CCAGACAGGTGAAAGGTAACTCATTCTGGTACGC yielded a PBM binding z-score of 0.817. In the case of TCGAGTAAGTTAGGGGCATTCAGAATGGCGTCGA, the PBM binding z-score is reported as 0.425. For CCTACTGGGCCACGAAAGATCATTGATTCAGTGA, the PBM binding z-score was -0.306. Sequence ATCTCTCGGTAAAGATAGTTCAGTGAATGCAAAT has a PBM binding z-score of 0.595. CGTCCAAGGTCCAGGTCAGTGAAAGAGACTCGAA gave a PBM binding z-score of 0.373. GATAGAGGGTCAAGGCCAGAGTACGCGTATTGAT showed a PBM binding z-score of 3.37. With CCTCGGAGGATAACAGGAGGTCAGAGCTGCCAGA the PBM binding z-score was 1.5.
